High-throughput results from PubChem.
A selection: hits, their analogues and other compounds. The true share with any hit is near 19%.
SARS PLpro yeast = qHTS of Yeast-based Assay for SARS-CoV PLP | S. cerevisiae expressing SARS-CoV PLpro, growth rescue | Potency, µM (titrated, usually from 32.9 µM), without a hit: at the top dose activity, positive = growth rescue, usual class: activators | 330,000 compounds, 0.19% hits; calls by dose curve; note: potency is the fitted concentration of half-maximal effect; 0% is about no effect; nearly all actives have a fitted effect of over 55% in size
CHX counter-1 = Cycloheximide Counterscreen for Small Molecule Inhibitors of Shiga Toxin | cell reporter, cycloheximide protein synthesis inhibition counterscreen | max response, % | 300,000 compounds, 12% hits | AID 2314, 2010; in the data active = max response mostly above about 13%, no sharp cut-off; inactive = mostly below about 14%; note: read at 38.3 µM for the half of the compounds with a filed dose; 0% is about no effect
Shiga toxin inh = A qHTS for Small Molecule Inhibitors of Shiga Toxin; Vero cells, Shiga toxin protein synthesis inhibition reporter; inhibition, % at 38.7 µM; 290,000 compounds, 9.2% hits; in the data active = inhibition mostly above about 28%, no sharp cut-off; inactive = mostly below about 43%; note: 0% is about no effect
Pf growth 96h = Primary qHTS for delayed death inhibitors of the malarial parasite plastid, 96 hour incubation | 320,000 compounds, 6.9% hits | Potency, µM (titrated, usually from 28.7 µM), for inactives: at the highest dose activity change, negative = inhibition, actives largely listed as inhibitors | P. falciparum luciferase reporter growth, 96 h; note: potency is the fitted concentration of half-maximal effect; % is set by controls: 0 for no effect and ±100 for the full control effect
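Cell-based qHTS: luciferase-tagged P. falciparum in erythrocytes (2% hematocrit, 0.05% parasitemia final) incubated with compounds for 96 hours, 37 C, 5% CO2; luciferase detection reagent then added and luminescence measured.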
AMA1 RON2 block = qHTS for Inhibitors of AMA1-RON; Towards Development of Antimalarial Drug Lead: Primary Screen; 360,000 compounds, 0.2% hits; Potency, µM (top dose mostly 58.2 µM), inactives show top-dose activity change, negative = inhibition, usual class: inhibitors; AlphaScreen AMA1-biotinylated RON2 peptide binding; Plasmodium falciparum AMA1 (3D7) - RON2 peptide interaction;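 note: potency is the fitted concentration of half-maximal effect; 0% = vehicle wells and -100% = peptide control; nearly all actives have a fitted effect of over 45% in size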
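AMA1 (3D7) with his tag at 25 nM final met compounds first, then biotinylated RON2 peptide at 25 nM; detection used donor plus acceptor beads, 10 µg/mL apiece, read by AlphaScreen after 30 min at room temperature.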
Pf growth 48h = Primary qHTS for delayed death inhibitors of the malarial parasite plastid, 48 hour incubation. Potency, µM (highest dose often 28.7 µM), without a hit: at the top dose activity change, negative = inhibition, hits mostly inhibitors. P. falciparum luciferase growth in erythrocytes, 48 h. 310,000 compounds, 5.9% hits; note: potency is the fitted concentration of half-maximal effect; % is set by controls: 0 for no effect and ±100 for the full control effect
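Read-out is firefly luciferase luminescence from an integrated reporter in P. falciparum, so falling signal marks reduced parasite growth. Infected erythrocytes were at 2% hematocrit and 0.1% parasitemia (final) in Albumax-supplemented RPMI 1640.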
CHX counter-2 = Cycloheximide Counterscreen for Small Molecule Inhibitors of Shiga Toxin (Confirmatory); shares compounds with Shiga toxin inh; Cycloheximide counterscreen, protein synthesis reporter, Shiga toxin assay; Potency, µM (doses to about 38.3 µM), for the others: at the top dose activity (activation), most hits filed as activators; 510 compounds, 3% hits; calls by dose curve; note: potency is the fitted concentration of half-maximal effect; 0% is about no effect
* = called active by the depositor; ? = inconclusive; . = not tested or not shown; + = active, no number; [ ] = remark or other dose. Unless noted, calls come from the whole dose curve; as a rule, active = well fitted curve in the direction sought with a large enough effect; inconclusive = small, poorly fitted or top-dose-only effect, or another doubt; inactive = no such curve, though single readings can be large; an effect the other way counts as inactive or inconclusive.

SMILES	SARS PLpro yeast	CHX counter-1	Shiga toxin inh	Pf growth 96h	AMA1 RON2 block	Pf growth 48h	CHX counter-2
COCCCN1C(=O)C(CC(=O)NCCN2CCOCC2)CC(C(=O)N2CCOCC2)=C1C (stereo not drawn)	.	.	.	.	4.5%	.	.
Cc1ccc(CCNC(=O)C23CN(Cc4ccccc4)CC2C(c2ccc([N+](=O)[O-])cc2)=NO3)cc1 (stereo not drawn)	-10.4%	10.5	60.4	?	?	?	.
COc1ccc(OC)c(S(=O)(=O)N2CCCC(C(=O)NCCN3CCOCC3)C2)c1 (stereo not drawn)	0.8%	-3.1	-8.1	?	3.8%	-1.6%	.
Cc1cccc(NC(=O)c2ccc3ccccc3n2)c1C	-11.2%	22.9*	185.9*	13.5%	-5.5%	9.5%	.
COc1cccc(-c2noc(CCC(=O)NCCc3ccccc3)n2)c1	-4.4%	11.0	49.3*	9.6%	11.6%	8.8%	7.9%
CC1CCC/C=C/C2CC(O)CC2C(O)/C=C/C(=O)O1 (stereo not drawn)	-16.4%	4.6	40.7*	?	14.9%	.	-7.4%
Cc1cccc2cc(CN(Cc3nnnn3C3CCCC3)C3CCCCC3)c(=O)[nH]c12	.	.	.	.	0.0%	.	.
O=C(c1ccc(C(=O)N2CCCc3ccccc32)s1)N1CCCc2ccccc21	-21.5%	-2.1	-12.6	?	-6.5%	0.0%	.
CC(C)NS(=O)(=O)c1ccc(OCC(=O)Nc2ccccc2F)cc1	3.4%	7.0	33.6*	24.1%	7.2%	11.4%	8.2%
CCOC(=O)C1=C(C)NC(=S)NC1c1ccc(OCC(=O)N2CCCCC2)cc1 (stereo not drawn)	2.7%	-0.7	-4.2	?	-1.0%	-19.6%	.
Cc1sc(NC(=O)C2CCCC2)c(C#N)c1C	-15.0%	1.3	18.9*	56.8%	-9.4%	32.8%	0.7%
CC(=O)Oc1ccc2occ(-c3ccccc3)c2c1	-22.7%	25.0*	125.5*	?	47.6%	46.8%	.
COc1ccc(C(=O)N/C(=C\c2ccc3c(c2)OCO3)C(=O)Nc2ccc(C(=O)O)cc2)cc1	-0.3%	-1.1	-1.0	?	?	-32.9%[5.75 µM]	.
CCCCCC(=O)Nc1sc(C)c(C)c1C#N	-11.4%	42.3*	+	48.5%	-9.6%	38.6%	.
O=[N+]([O-])/C=C1/CCCCCN1	-0.1%	-1.8	-13.4	3.2%	-4.8%	27.6%	.
O=C(CC1NCCNC1=O)Nc1ccccc1 (stereo not drawn)	0.1%	-1.0	-7.2	446.4%	-3.8%	8.1%	.
CN(C)c1ccc(C=C(C#N)C(=O)c2ccccc2)cc1Br	.	.	.	.	-0.3%	.	.
Cc1ccc(NC(=O)C(C)N=C2NS(=O)(=O)c3ccccc32)cc1 (stereo not drawn)	-1.4%	8.3	35.5*	29.6%	?	-34.8%[5.75 µM]	-1.8%
O=C(COC(=O)/C=C/c1cccc(F)c1)Nc1ncccn1	-2.4%	-1.6	-3.9	34.4%	20.9%	95.5%	.
CCOc1cccc(CNCCO)c1OCc1ccc(Cl)cc1	13.5%	-2.2	-15.3	?	-2.3%	?	.
CC(=O)Nc1ccc(S(=O)(=O)N2CCCC2C(=O)Nc2ccc3c(c2)OCCO3)cc1 (stereo not drawn)	-1.0%	-1.3	-3.3	0.0%	22.6%	-9.4%	.
OC(COCc1ccccc1)CN1CCN(Cc2ccc3c(c2)OCO3)CC1 (stereo not drawn)	-4.8%	-3.0	-9.6	-28.1%	-3.6%	6.5%	.
CCNC(COC(=O)c1ccc([N+](=O)[O-])cc1)C1CCCCC1 (stereo not drawn)	.	.	.	.	-3.0%	.	.
CN1CCc2c(sc3c2C(=O)NC(c2ccco2)N3)C1 (stereo not drawn)	9.9%	3.9	-1.4	?	35.2%	0.7%	.
C=CCn1c(=S)[nH]c2cc(-c3ccccc3)sc2c1=O	0.5%	-0.3	38.8*	8.2%	57.1%	31.6%	?
SMILES	SARS PLpro yeast	CHX counter-1	Shiga toxin inh	Pf growth 96h	AMA1 RON2 block	Pf growth 48h	CHX counter-2
Cc1ccc(Cn2ccc(NC(=O)c3noc4c3CCCCC4)n2)cc1	0.9%	9.5	45.7	6.4%	7.4%	58.8%	.
O=C(Cn1cnc(S(=O)(=O)N2CCCC2)c1)Nc1cccc(F)c1	0.4%	-7.9	-12.9	?	10.9%	16.5%	.
CC1Cc2ccccc2N1Cc1cc(=O)n2ccsc2n1 (stereo not drawn)	-13.3%	1.3	25.2*	13.1µM*	-5.7%	?	-0.3%
COc1ccc(C(C)(C)C)cc1NC(=O)c1ccc2c(c1)SC1=NS(=O)(=O)CCN12	-2.0%	-2.6	40.3*	0.0%	-8.3%	-43.6%	-1.4%
O=C(/C=C/C#Cc1cccc(NS(=O)(=O)c2ccccc2)c1)NO	.	12.9	64.8*	.	.	.	0.2%
C=C1CCN(C(Cc2ccccc2)C(=O)NC2CCN(Cc3ccccc3)CC2)S(=O)(=O)c2ccccc21 (stereo not drawn)	.	2.4	-5.0	.	.	.	.
Nc1cc(SCc2ccc(Cl)cc2Cl)ncn1	.	.	.	.	-1.1%	.	.
CSc1nc(SCCO)c2sc3nc(-c4ccco4)c4c(c3c2n1)CC(C)(C)OC4	7.4%	-5.4	80.6*	?	1.8%	?	-1.7%
O=C(N/N=C/C1CC=CCC1)c1cc(-c2cccnc2)nc2ccccc12 (stereo not drawn)	3.2%	2.0	-14.5	2.7%	14.8%	1.6%	.
CC(=O)c1ccccc1C(=O)N1CCCC(CNC(=O)c2ccc(F)cc2)C1 (stereo not drawn)	.	.	.	.	0.4%	.	.
O=C1c2ccccc2C(=O)c2c1ccc1c(=O)n(C3CCCCC3)[nH]c21	-6.5%	4.7	26.6*	-21.9%	?	?	-4.9%
COc1ccc(NC(=O)c2sc3ncnc(N4CCN(c5ccccn5)CC4)c3c2C)cc1Cl	.	9.4	12.4	?	0.0%	6.57µM*	.
N=c1n(CCCOc2ccccc2Cl)c2ccccc2n1CC(N)=O	1.0%	-2.6	15.0	?	-19.1%	?	.
CC(C)c1nnc(NC(=O)CSc2nc3ccccc3s2)s1	3.6%	3.3	50.4*	.	-16.6%	8.3%	1.5%
CCOC(=O)c1c(C)[nH]c(C2=NNC(=NC3CC3)SC2)c1C	0.1%	10.4	32.0*	-33.4%	87.6%	39.4%	0.0504µM*
NS(=O)(=O)c1ccc(CCNC(=O)c2ccc(NC3=NC4CS(=O)(=O)CC4S3)cc2)cc1 (stereo not drawn)	-9.4%	-3.6	114.1*	49.2%	8.1%	13.7%	-1.0%
O=C1Cc2cc([N+](=O)[O-])ccc2N1c1c(Cl)cccc1Cl	-3.3%	-2.5	64.1*	15.6%	6.3%	4.65µM*	-5.2%
COC(=O)N(C)C[C@H]1OCc2cn(nn2)CCCC(=O)N([C@@H](C)CO)C[C@@H]1C	.	.	.	.	3.2%	.	.
CC(=O)c1ccc(NC(=O)C(C)Sc2nnc(C3CCCCC3)o2)cc1 (stereo not drawn)	0.5%	6.3	46.9*	?	.	27.2%	-2.1%
